# Screens deposited in PubChem BioAssay by Broad Institute.
# Tgondii IFNg: T. gondii growth inhibition with IFN-gamma, primary screen, cell-based | Toxoplasma gondii growth in IFN-gamma-treated host cells; hits give low values | activity change, negative = inhibition, % (no concentration beside the values) | 69,000 compounds, 3.8% hits; in the data active = activity change below about -70%, passing the limit was not always enough;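 note: host cells are HeLa cells infected with Toxoplasma gondii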
# Numbers without * were called inactive; i = inactive. The entries come from a sample that favours hits as a whole.
SMILES,Tgondii IFNg
COc1cccc(-c2nc3c(s2)CN(S(=O)(=O)c2ccc(CC(C)C)cc2)CC3)c1,-17
CCCc1nc2cc(Cl)c(Cl)cc2nc1C,15
CCc1nc(C)c(C(=O)NCCSc2nnc(C)s2)s1,5
Cc1nonc1OCCn1nnc(N)n1,-6
O=C(Cc1ccc(F)cc1)N1CCC2(CC(=O)N(c3cccc(F)c3)C2)C1 (stereo unspecified),1
COc1cccc(NC(=O)Cn2ncc3c(N4CCCC4)ncnc32)c1,-4
COc1ccc(-c2nc(N3CCN(c4cccc(C(F)(F)F)c4)CC3)c3ccccc3n2)cc1,6
Cc1oc(-c2cccc(C(F)(F)F)c2)nc1CN1CCCC(C(N)=O)C1 (stereo unspecified),4
Cc1nc2cc(-c3ccccc3)sc2c(=O)n1N,-107*
O=C(Cc1ccc(Cl)cc1)N1CC2(CCN(Cc3ccc(C(F)(F)F)cc3)CC2)C1,-80*
Cn1c(C#N)ccc1-c1ccc2c(c1)C(C)(C)OC(=S)N2,-83*
O=C(N1CCCCC1)C12CC3CC(CC(C3)C1)C2,18
CC(C)c1ccc(NC(=O)Cn2ncc3c(N4CCN(c5ccccc5)CC4)ncnc32)cc1,-21
CCc1nc(-c2c(-c3ccccc3)ncn2CCCO)c(C)[nH]1,3
COC1COC2(CCN(C(=O)C3CC(F)(F)C3)CC2)C1 (stereo unspecified),34
COc1cc(Nc2nc(-c3nnc(-c4ccccc4)o3)nc3ccccc23)cc(OC)c1OC,-125*
O=C1c2ccc3c4c(ccc(c24)C(=O)N1c1ccccn1)C(=O)N(c1ccccn1)C3=O,-90*
C=CC(=O)N1CCC2(CCC(=O)N2CCN2CCCC2)CC1,-6
CN(C)c1cc(OC2CCN(C(=O)c3c[nH]c4ccccc34)C2)ncn1 (stereo unspecified),-84*
O=C1Cc2cc(N3CC(C(=O)O)CC3=O)ccc2N1 (stereo unspecified),1
Cc1ccccc1OCC(=O)NCCc1sc(-c2ccc(Cl)cc2)nc1C,28
CCS(=O)(=O)N1CCc2[nH]nc(-c3ccc(F)cc3)c2CC1,-10
CCOc1ccccc1NC(=O)c1nc(Nc2ccccc2)c2ccccc2n1,-82*
COc1ccccc1CNC(=O)c1cncc(NS(=O)(=O)c2ccc(Cl)cc2)c1,5
COc1ccc(-n2cccn2)c(CN2CCCC(C(=O)N3CCCC3)C2)c1 (stereo unspecified),-6
SMILES,Tgondii IFNg
O=C(Nc1cccc(C(F)(F)F)c1)N1CCSCC1,-29
Cn1c(=O)c2c(nc(N3CCN=C3SCC(N)=O)n2Cc2ccccc2)n(C)c1=O,-11
CNC(=O)COC1COC2(CCN(CC3CCC3)CC2)C1 (stereo unspecified),3
Cc1ccc(CNC2=NCCNC23CCN(S(=O)(=O)c2ccc(C)c(C)c2)CC3)cc1,-50
COCCn1ccc(-c2cc(C(=O)N3CCCC(O)C3)c3ccccn23)n1 (stereo unspecified),-3
O=C(NCc1ccc(Cl)cc1)c1c(O)c2cccnc2n(-c2cccc(F)c2)c1=O,139
Cc1nc(-c2ccccc2)sc1CCNC(=O)C(=O)Nc1ccc(F)cc1F,31
CCc1ccc(NC(=O)c2nc(Nc3ccccc3)c3ccccc3n2)cc1,-6
NCC1Cc2cc(-c3ccccc3OCCn3ccnc3)cc(Cl)c2O1 (stereo unspecified),-81*
CC1CCN(S(=O)(=O)c2ccc3c(c2)CCC(=O)N3CC(=O)Nc2cccc(F)c2)CC1,-11
Cc1ccc(NC(=O)C(=O)NCCc2csc(-c3ccc(F)cc3)n2)cc1,47
O=C(NCCn1nnn(-c2ccccc2)c1=O)C1CCC1,95
Cc1cccc(NC(=O)CN2CCC3(CC2)N=C(c2ccc(C)c(C)c2)C(=O)N3)c1,-10
O=C(CC1N=C2c3ccccc3N=C(SCc3cccc(F)c3)N2C1=O)NCc1ccc(F)cc1 (stereo unspecified),-21
COc1ccc(CNc2nc(C)nc(C)c2Oc2ccc(Cl)cc2Cl)cc1,-8
CO[C@@H]1CCN(S(=O)(=O)c2cccc(C)c2)[C@H]1Cc1cnn(C)c1,3
Cc1csc(NC(=O)CN2C(=O)CCc3cc(S(=O)(=O)N4CCC(C)CC4)ccc32)n1,-93*
O=S(=O)(NCc1csc2ccc(Cl)cc12)c1ccccc1,-14
Cn1cc(N2C[C@@H]3CN(Cc4ccoc4)C[C@H]3C2=O)cn1,14
Cc1cc(C(=O)N2CCC3(CC2)CNC(=O)C3)no1,i
O=C(CSc1n[nH]c(-c2ccccn2)n1)NC1CC2CCC1C2 (stereo unspecified),-42
CC(C)c1ccc(S(=O)(=O)N2CCc3nc(-c4ccccc4)sc3C2)cc1,-98*
CS(=O)(=O)N1[C@@H](C#N)[C@@H](c2ccccc2-c2ccccc2F)[C@@H]1CO,-5
Clc1ccc(CSc2nc(NCc3ccccc3)c3ccccc3n2)cc1,-72*
CCc1cnc(C)nc1N1CCC(N2CCCC2=O)CC1,-4
SMILES,Tgondii IFNg
Cc1cc2nc3ccccc3c(=O)n2c(SCc2ccc(Cl)cc2Cl)n1,4
O=C(O)c1ccc(-c2ccc3cc(O)c(C45CC6CC(CC(C6)C4)C5)cc3c2)cc1,-43
COC(=O)c1sc(-c2cccs2)cc1NS(=O)(=O)c1ccsc1C(=O)OC,-85*
Cc1ccc(NC(=O)c2nnn(Cc3nc(-c4cccc(Cl)c4)oc3C)c2C)c(C)c1,-29
Cc1cc(C)c2c(c1)[C@@H](N(Cc1cc(C(F)(F)F)cc(C(F)(F)F)c1)c1nnn(C)n1)CCCN2CC1CCC(C(=O)O)CC1 (stereo partly specified),-81*
Cc1ccc(C(=O)N2CCC3OCCCC3(COCC3CC3)C2)cn1 (stereo unspecified),13
COc1cccc(NC(=O)Nc2ccc3c(c2)C(=O)N(C)C[C@H](OC)[C@H](C)CN[C@@H](C)CO3)c1,19
O=C(CN1C(=O)CCc2cc(Br)ccc21)N1CCN(c2ccccc2)CC1,-43
Cc1noc(C)c1CCC(=O)N1CCC(c2nc(C3CCC3)n3c(C)csc23)C1 (stereo unspecified),9
CCOc1ccccc1NC(=O)N1CCC2(CC1)NC(=O)c1cc(Cl)ccc1N2C,44
Cc1cc(C)n(Cc2ccc(C(=O)Nc3ccc(N4CCCCC4)c4nonc34)o2)n1,23
Cc1ccc(NC(=O)C(=O)NCCc2sc(-c3cccc(F)c3)nc2C)cc1F,51
CC(=O)N1C2CCN(Cc3cccs3)CC2C[C@H]1CN(C)C (stereo partly specified),2
CC(C)NC(=O)CN1C(=O)CCc2cc(S(=O)(=O)N3CCCCC3C)ccc21 (stereo unspecified),36
Cc1ccc(OC(C)C(=O)NCc2ccco2)cc1 (stereo unspecified),-11
CCOC(=O)C1CCC(CNC(=O)N2CCC3(CC2)Nc2cc(OC)ccc2-n2cccc23)CC1 (stereo unspecified),39
Cc1noc(C)c1S(=O)(=O)N(C)C[C@H]1OCCCC[C@@H](C)Oc2ccc(NS(=O)(=O)c3cn(C)cn3)cc2C(=O)N([C@@H](C)CO)C[C@H]1C,73
CCCCCOC(=O)Nc1ccc(S(=O)(=O)Nc2ccc(Br)cc2)cc1,-87*
CN(C)C(=O)c1ccc(-c2ccccc2[C@@H]2[C@@H](CO)N(C(=O)C3CC3)[C@H]2C#N)cc1,-29
CC1=C(C(=O)NCc2ccccc2F)C2(CCN(S(=O)(=O)c3cccs3)CC2)OC1=O,-11
